Screens deposited in PubChem BioAssay by several laboratories.
GDH-TPI counter = counter-screen for M. tuberculosis FBA inhibitors: GDH-TPI coupled enzymes. inhibition, % at 4.8 µM. 360,000 tested, 1.2% active. GDH-TPI coupled enzyme counterscreen, NADH absorbance; in the data active = inhibition above about 30%;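 also: 0% = DMSO wells and 100% = wells lacking the enzyme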
RecA intein inh = inhibitors of M. tuberculosis RecA intein splicing; P9WHJ3; cell-free RecA intein splicing, fluorescence; inhibition, % (no concentration beside the values); 290,000 tested, 0.75% active; AID 2221; in the data active = inhibition above about 30%;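 also: 0% = vehicle wells and 100% = reference inhibitor control wells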
Mtb bLac sens = beta-lactam sensitization of Mtb H37Rv. M. tuberculosis H37Rv growth with meropenem, percent inhibition. inhibition, % at 25 µM. 330,000 tested, 0.27% active. AID 434955; call rule not given here;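 also: growth measured after seven days incubation then overnight dye step; 0% = bacteria only wells and 100% = bacteria with antibiotic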
Rv3671c inh = Rv3671c (M. tuberculosis) protease inhibition; inhibition, % at 5.96 µM; 320,000 tested, 0.048% active; AID 2606; in the data active = inhibition above about 38%;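 also: extracellular domain of Rv3671c used as enzyme; 0% = enzyme with DMSO and 100% = no enzyme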
Target sequence (P9WHR9 whole entry, looked up, the tested form may be a part): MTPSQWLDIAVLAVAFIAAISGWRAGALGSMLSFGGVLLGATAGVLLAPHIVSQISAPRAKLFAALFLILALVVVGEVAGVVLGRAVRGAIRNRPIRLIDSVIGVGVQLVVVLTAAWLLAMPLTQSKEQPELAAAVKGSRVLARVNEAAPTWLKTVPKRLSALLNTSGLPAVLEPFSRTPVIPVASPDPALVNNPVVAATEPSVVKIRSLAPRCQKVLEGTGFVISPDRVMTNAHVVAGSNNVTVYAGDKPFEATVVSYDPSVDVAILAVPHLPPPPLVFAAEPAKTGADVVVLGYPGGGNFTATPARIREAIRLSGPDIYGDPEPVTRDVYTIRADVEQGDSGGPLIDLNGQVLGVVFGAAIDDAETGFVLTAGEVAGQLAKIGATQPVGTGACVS
Mtb FBA inh = inhibits M. tuberculosis FBA enzyme. P9WQA3. purified M. tuberculosis FBA, fluorescence read-out. inhibition, % at 1 µM. 360,000 tested, 2.3% active; in the data active = inhibition above about 27%;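 also: 0% = vehicle and 100% = reference inhibitor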
Mtb UGM inh = blocks M. tuberculosis UGM enzyme | P9WIQ1 | purified UGM, fluorescence polarization probe displacement | inhibition, % at 10 µM | 320,000 tested, 0.06% active; in the data active = inhibition above about 10%, passing the limit was not always enough
* = called active by the depositor; i = inactive; ? = inconclusive; nt = no result given; + = active, no number. Rows were chosen to be rich in hits. Some 4% of all compounds tested hit in one or more screens of this group.

SMILES	GDH-TPI counter	RecA intein inh	Mtb bLac sens	Rv3671c inh	Mtb FBA inh	Mtb UGM inh
Cc1cc(C(=O)N2CCN(S(=O)(=O)c3ccc(F)c(Cl)c3)CC2)c(C)o1	-7.6	nt	5.6	-4.3	-0.8	0.0
COc1cc2[nH]c3c(N4CCC(C(N)=O)CC4)ncnc3c2cc1OC	nt	-4.4	-4.9	-1.9	nt	3.4
CCOC(=O)c1cc(C)n(CCc2ccccc2)c1C	7.3	7.8	31.0	2.6	8.3	-0.2
Cc1ccc(NC(=O)c2cc(S(=O)(=O)N3CCCCC3)c[nH]2)cc1Cl	2.4	nt	nt	nt	1.5	nt
O=C1/C(=C/c2ccccc2)N=C(N2CCOCC2)N1c1cccc(Cl)c1	32.1*	0.8	4.9	-9.1	11.0	-2.3
CCC1NC(=O)c2cc3ccccc3cc2-n2c1nc1ccc(F)cc1c2=O (stereo not drawn)	3.1	nt	nt	nt	-0.3	nt
Cn1c2ccccc2c2c(C(=O)NCC3CCCO3)cn(C3CCCC3)c(=O)c21 (stereo not drawn)	11.9	11.8	-8.2	2.8	12.1	1.1
N#CCSc1nc(-c2ccccc2)cs1	3.1	-2.0	-1.0	6.8	-0.2	-0.1
C=CCNC1=C(Cl)C(=O)N(c2cccc(Cl)c2Cl)C1=O	0.7	28.2	nt	-1.7	-2.5	1.1
Cc1c(C)c2ccc(OCC(=O)N3CCC[C@@H]3C(=O)O)c(C)c2oc1=O	7.6	4.1	-2.6	13.9	128.9*	0.1
Cc1ccc(NC(=O)C2CCCN(S(=O)(=O)c3c(C)noc3/C=C/N(C)C)C2)c(C)c1 (stereo not drawn)	35.9*	-3.6	-3.3	-11.8	-1.7	-2.3
O=C1NN(c2ccccc2)C(=O)/C1=C/c1ccc(-c2ccc(C(=O)O)cc2)o1	-1.5	-7.9	3.2	-0.7	-2.2	0.5
O=C(O)c1ccc2ncc(NC(=O)c3ccc(F)cc3)c(=O)n2c1	19.8	2.2	4.2	3.8	4.7	0.5
N#Cc1nc(-c2cccc(Cl)c2)oc1N1CCC(C(N)=O)CC1	5.7	-2.2	1.2	6.5	+	2.4
COc1ccc(/C=C2/SC(=O)N(CCC(=O)Nc3ccc(S(=O)(=O)Nc4nccs4)cc3)C2=O)cc1	33.8*	-8.2	-6.7	-227.2	-5.9	-0.6
CC(=O)Oc1ccc2c(C)cc(=O)oc2c1	-7.6	-27.5	77.2	1.8	+	-4.4
COc1cc(C#Cc2ccc3cc(CCO)oc(=O)c3c2)cc(OC)c1	36.2*	nt	-10.6	-20.4	23.3	6.4
N#Cc1nc(-c2ccc(OCc3ccccc3)cc2)oc1N1CCC(C(N)=O)CC1	10.4	-2.4	15.9	-11.8	24.0	1.0
Cc1ccc(-c2c(C(=O)N/N=C/c3sccc3C)nnn2-c2nonc2N)cc1	23.6	0.0	5.3	-3.2	-4.6	-0.2
COc1ccc(-c2cc(-c3ccccc3)n3ncnc3n2)cc1	32.8*	1.5	96.4	3.1	170.1*	3.0
Cc1cc(C)c(S(=O)(=O)c2ccccc2)c(=O)[nH]1	17.2	-1.3	4.7	-5.5	3.3	-0.7
COc1ccc(-c2nc(C#N)c(N3CCC(C(N)=O)CC3)o2)cc1	16.2	0.0	19.9	-3.1	+	-0.9
O=C(NN=C1CCCC1)c1cccc(Br)c1	10.3	0.7	-13.5	-4.0	-1.1	3.4
CCOC(=O)N1CCN(c2c(Nc3ccc4c(c3)OCCO4)c(=O)c2=O)CC1	42.2*	-0.4	-5.0	4.7	1.7	0.4
O=C(O)c1ccccc1Nc1ccc([N+](=O)[O-])cc1	7.0	4.1	-0.4	-2.4	-10.8	3.4
SMILES	GDH-TPI counter	RecA intein inh	Mtb bLac sens	Rv3671c inh	Mtb FBA inh	Mtb UGM inh
C/C(=N\n1c(C)nc2ccccc2c1=O)c1ccc(N)cc1	35.2*	2.0	-10.3	-1.8	0.0	-1.2
COCCNC(=O)c1c(N)n(CCC(C)C)c2nc3ccccc3nc12	6.0	-316.0	97.7	-124.4	120.7*	-1.5
CCCCc1cc(=O)oc2cc(OCC(=O)N3C[C@H]4C[C@@H](C3)c3cccc(=O)n3C4)ccc12	12.8	-0.9	-0.9	-3.4	6.5	-1.7
Cc1ccc(N2C(=O)C(Cl)=C(NCCO)C2=O)c(C)c1	0.3	32.8*	12.9	2.7	0.7	-2.3
O=C(O)c1ccc(Nc2nc(-c3ccccc3)nc3ccccc23)cc1	46.6*	2.9	22.2	-45.2	8.4	-0.5
CC(C)Cn1c(-c2ccccc2)nc(=S)c2c1CCCC2	33.6*	0.7	3.0	0.5	-0.5	0.8
Nc1c(C(=O)NCC2CCCO2)c2nc3ccccc3nc2n1/N=C/c1ccncc1 (stereo not drawn)	1.3	nt	nt	nt	1.2	nt
Cc1cc(=O)[nH]c2cc(O)ccc12	0.0	-2.9	93.2	1.4	+	3.4
CN(C)c1ccc(/C=N/NC(=O)c2ccccn2)cc1	24.9	3.3	99.7	-2.6	-0.1	-0.3
Cc1cccc(-c2nc(CS(=O)CC(=O)NC3CCCC3)c(C)o2)c1 (stereo not drawn)	10.0	nt	nt	nt	4.4	nt
CC1(C)CC(=O)C=C(c2ccc(F)nc2)C1	11.2	nt	2.9	-1.4	3.2	4.4
Cc1ccc2[nH]c(-c3ccccc3)cc(=O)c2c1	3.1	-2.7	15.9	4.9	7.0	-0.7
CCOc1ccc(S(=O)(=O)N2CCN(C(=O)c3ccc(C)c(S(=O)(=O)N4CCOCC4)c3)CC2)cc1	1.8	nt	-7.4	1.4	0.7	1.7
C=CCC[C@@H](Cc1ccc(F)cc1)C(=O)OC[C@H](C)NC(=O)[C@H](CC=C)CC(=O)N(CCO)Cc1ccccc1	3.6	nt	1.9	1.7	133.5*	1.8
CCc1cc(=S)n2c([nH]c3ccccc32)c1C#N	-0.9	-17.4	-4.3	8.2	8.8	-0.3
Cc1c(C(=O)N2CCC(C)CC2)oc2ccc3c(c12)C(O)CC1(CCCCC1)O3 (stereo not drawn)	1.5	-0.8	2.1	-3.7	1.7	2.0
C/C(=N/NC(=O)CNC(=O)c1cccnc1)c1ccc(Cl)c(Cl)c1	-2.0	-0.8	-2.7	7.4	2.3	-0.9
CCOc1ccc(CC(=O)N/N=C/c2sccc2C)cc1	3.1	1.3	-3.5	nt	-1.2	-6.1
CCC(C)(C)C1CCc2[nH]nc(C(=O)NCCNC(=O)OC(C)(C)C)c2C1 (stereo not drawn)	5.9	nt	-7.3	3.4	0.6	-0.5
CCCCCOc1ccc(C2NC(=O)NC2=O)cc1 (stereo not drawn)	-3.4	0.5	6.5	-3.4	1.4	-1.4
CNS(=O)(=O)c1cccc(C(=O)OCC(=O)Nc2ccc(-c3nc4ccc(C)cc4s3)cc2)c1	23.4	-1.0	43.2	-35.3	28.7*	2.6
CCC(C)NC(=O)c1c(N)n(CC2CCCO2)c2nc3ccccc3nc12 (stereo not drawn)	1.3	-78.6	?	-40.5	87.1*	0.3
Cc1ccc(/C=N/Nc2nc3ccccc3s2)o1	55.9*	-2.2	89.2	-0.2	-4.4	-1.3
Cc1cccc(NC(=O)c2ccc(OCc3c(C)noc3C)cc2)n1	-6.7	nt	0.5	-11.6	1.7	-3.9
CCN(c1ccccc1)S(=O)(=O)c1cc(C(=O)Oc2ccc3c(C)cc(=O)oc3c2)ccc1C	1.9	-0.1	82.8	-11.9	+	-0.8
